Data: PubChem BioAssay (NCATS)
Values without a mark were called inactive. Calls come from the whole dose curve; as a rule, active = well fitted curve in the direction sought with a large enough effect; inactive = no such curve, though single readings can be large or run the other way.

Biological target: Alpha-galactosidase A (Homo sapiens) (UniProt P06280)
Assay: Counterscreen for Glucocerebrosidase Inhibitors: qHTS Assay for Human alpha-Galactosidase at pH 4.5 (AID 992); note: 0% is about no effect
Details: purified enzyme, fluorogenic substrate; series mostly up to 76.9 µM; activity change, negative = inhibition: at the top concentration
Outline: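 Fluorogenic 4-MU alpha-D-galactoside (80 uM) hydrolysis, 2 nM enzyme, pH 4.5 citrate buffer + 0.005% Tween-20; 20 min RT; NaOH/glycine pH 10 stop; Ex365/Em440. Compounds titrated 0.7 nM–77 uM; Hill-equation AC50.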

Alpha-galactosidase A (Homo sapiens), sequence (P06280 whole entry, looked up): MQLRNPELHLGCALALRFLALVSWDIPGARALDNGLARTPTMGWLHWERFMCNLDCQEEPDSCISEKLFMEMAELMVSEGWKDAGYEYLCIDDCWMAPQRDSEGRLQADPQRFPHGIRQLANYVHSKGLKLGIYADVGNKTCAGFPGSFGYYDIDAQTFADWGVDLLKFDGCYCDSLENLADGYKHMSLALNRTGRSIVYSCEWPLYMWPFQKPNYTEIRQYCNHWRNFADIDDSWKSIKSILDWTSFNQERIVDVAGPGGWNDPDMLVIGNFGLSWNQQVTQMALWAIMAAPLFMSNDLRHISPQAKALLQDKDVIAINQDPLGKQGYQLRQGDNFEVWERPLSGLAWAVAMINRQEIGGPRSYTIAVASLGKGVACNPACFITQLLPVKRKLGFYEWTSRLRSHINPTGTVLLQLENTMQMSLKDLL

SMILES | activity change, negative = inhibition
O=C1c2c(O)ccc(O)c2C(=O)c2c(NCCNCCO)ccc(NCCNCCO)c21 | -2.65%
CNCCCC12CCC(c3ccccc31)c1ccccc12 | -0.46%
O=C(c1ccc(F)cc1)C1CCN(CCn2c(=O)[nH]c3ccccc3c2=O)CC1 | -1.12%
CN1CCN(CCCN2c3ccccc3Sc3ccc(Cl)cc32)CC1 | -2.32%
CN(C)CCOC(c1ccccc1)c1ccccc1 | 0.8%
Cc1ccccc1N1C(=O)c2cc(S(N)(=O)=O)c(Cl)cc2NC1C (stereo not drawn) | 3.47%
NC12CC3CC(CC(C3)C1)C2 | 3.3%
CC[N+](CC)(CC)CCOc1cccc(OCC[N+](CC)(CC)CC)c1OCC[N+](CC)(CC)CC | 1.65%
Cc1ccc(C(=O)Nc2ccc(S(=O)(=O)O)c3cc(S(=O)(=O)O)cc(S(=O)(=O)O)c23)cc1NC(=O)c1cccc(NC(=O)Nc2cccc(C(=O)Nc3cc(C(=O)Nc4ccc(S(=O)(=O)O)c5cc(S(=O)(=O)O)cc(S(=O)(=O)O)c45)ccc3C)c2)c1 | 0.9%
O=C1N(c2ccccc2)c2ccccc2C1(Cc1ccncc1)Cc1ccncc1 | -3.2%
CN1CCC(=C2c3ccccc3CC(=O)c3sccc32)CC1 | 5.2%
CCOC(=O)C(C)(C)Oc1ccc(Cl)cc1 | -0.496%
Cn1cnc2c1c(=O)[nH]c(=O)n2C | 5.76%
OCCN1CCN(CCCN2c3ccccc3Sc3ccc(C(F)(F)F)cc32)CC1 | -4.05%
CCc1cccc2c3c([nH]c12)C(CC)(CC(=O)O)OCC3 (stereo not drawn) | 5.53%
CN(C)c1nc(N(C)C)nc(N(C)C)n1 | -1.16%
NC(=O)NO | -0.317%
CCOC(=O)c1ncn2c1CN(C)C(=O)c1cc(F)ccc1-2 | -1.75%
